For 23 compounds, outcome results are on record in PubChem BioAssay AID651657 (Broad Institute, 2012).

Entries with a potency or affinity are not part of this list. Calls of active or inactive are those of the source.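 Rule for the calls: active = signal falls, with fitted half-maximal concentration at most twice the top valid dose tested; inconclusive = flat curve with partial signal loss, or poor curve fit; inactive = the rest, including signal rising instead.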

The target in this experiment is DNA repair and recombination protein RAD54-like (Homo sapiens) (UniProt Q92698). In words: RAD54 Holliday junction migration blockers – biochemical, fluorescence, cherry-picked samples, dose series, confirmation (AID 651657). The settings on record: RAD54 branch migration, FAM/BHQ fluorescence, 60 min; series mostly up to 50 µM.
Chain of DNA repair and recombination protein RAD54-like (Homo sapiens) (Q92698 whole entry, looked up): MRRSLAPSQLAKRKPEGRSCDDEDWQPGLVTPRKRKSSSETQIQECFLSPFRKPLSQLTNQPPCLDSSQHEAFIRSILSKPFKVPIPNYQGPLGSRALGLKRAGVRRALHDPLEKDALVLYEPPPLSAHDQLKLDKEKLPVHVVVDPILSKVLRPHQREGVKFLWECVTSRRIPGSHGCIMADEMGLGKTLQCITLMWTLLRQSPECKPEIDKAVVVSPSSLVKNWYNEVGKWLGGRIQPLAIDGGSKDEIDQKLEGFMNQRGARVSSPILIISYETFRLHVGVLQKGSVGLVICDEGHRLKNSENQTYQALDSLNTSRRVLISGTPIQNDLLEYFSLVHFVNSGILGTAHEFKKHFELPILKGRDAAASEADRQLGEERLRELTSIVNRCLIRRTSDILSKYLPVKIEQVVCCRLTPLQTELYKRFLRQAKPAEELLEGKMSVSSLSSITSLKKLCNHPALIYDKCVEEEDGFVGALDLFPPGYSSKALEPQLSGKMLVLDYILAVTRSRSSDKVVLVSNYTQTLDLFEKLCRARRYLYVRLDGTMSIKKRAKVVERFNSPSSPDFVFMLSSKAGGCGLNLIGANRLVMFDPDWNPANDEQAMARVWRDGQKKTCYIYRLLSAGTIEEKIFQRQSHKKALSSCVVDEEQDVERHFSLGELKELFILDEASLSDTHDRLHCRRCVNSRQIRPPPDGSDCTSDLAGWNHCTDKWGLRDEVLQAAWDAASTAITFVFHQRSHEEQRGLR
For the compound `Cn1nc(-c2ccccc2)cc1NS(=O)(=O)c1ccc(C#N)cc1`, the result was inactive.

Take `NCCN1CCN(CCN)CC1`: the result was inactive.

For `O=S(=O)(c1ccc(-c2nnc(SCc3ccccc3)o2)cc1)N1CCCC1`, the result was inactive.

Consider `CCCC(c1nnnn1Cc1ccc(OC)cc1)N1CCN(c2ccccc2)CC1` (stereo not drawn), for which the result was inactive.

Consider `CCN(CC)S(=O)(=O)c1ccc(Cl)c(C(=O)Nc2nnc(C)s2)c1`, for which the result was inactive.

In the case of `O=c1cc(CSc2n[nH]c(=O)n2C2CC2)c2ccc(O)cc2o1`, the outcome was inactive.

Regarding `C(=C/c1nccc2c1[nH]c1ccccc12)/c1ccc2c(c1)OCO2`, the result was inactive.

`COc1ccccc1NC(=O)Cn1nnc2sc3c(c2c1=O)CC(C)(C)OC3`: the outcome was inactive.

As for `CCC(=O)N(Cc1cc2cc(OC)ccc2[nH]c1=O)c1cc(C)ccc1C`, the outcome was inactive.

On to `CC1CCCCC1NC(=O)C1Cc2ccccc2CN1S(C)(=O)=O` (stereo not drawn), for which the outcome was inactive.

Take `COc1ccccc1C(=O)C(O)c1ccccc1OC` (stereo not drawn): the outcome was inactive.

`COC(=O)Nc1nnc(COc2ccccc2)s1`: the result was inactive.

Turning to `O=C(Nc1nnc(COc2ccc(F)cc2)s1)c1ccco1`, the result was inactive.

As for `Cc1nc2oc3c(=O)[nH]cnc3c2c2c1COC(C)(C)C2`, the result was inactive.

`CN1CCN(CC(=O)Nc2nc(-c3c[nH]c4ccccc34)cs2)CC1`: the result was inactive.

For `Cc1ccnc(SCC(=O)Nc2sc3c(c2C#N)CCC(C(C)(C)C)C3)n1` (stereo not drawn), the outcome was inactive.

As for `COc1ccc(N2C(=O)CSC23CCCCC3)cc1`, the outcome was inactive.

`COc1ccccc1C1=NOC(Cn2c(NCCCO)nc3c2c(=O)n(C)c(=O)n3C)C1` (stereo not drawn): the result was inactive.

For `COC(=O)C1=C(C)Nc2nc3ccccc3n2C1c1ccccc1F` (stereo not drawn), the result was inactive.

On to `C=CCN1C(=O)C(C)(C)Nc2ccccc21`, for which the result was inactive.

Turning to `NC(=O)C1CCN(c2nc(-c3cccnc3)cs2)CC1`, the result was inactive.

On to `O=C(NN1CCOCC1)c1cc(-c2ccc(Cl)c(Cl)c2)nc2ccccc12`, for which the outcome was inactive.

As for `Cc1ccc(S(=O)(=O)CCSc2ccc(C(F)(F)F)cn2)cc1`, the outcome was inactive.
